Experimental data: PubChem BioAssay (EPA / NIEHS)
Activity calls are given as the source filed them. The calls were made as follows: active = hit-call score of the fitted dose curve at least 0.9, where 1 is the maximum; inactive = score below 0.9.

Each compound was assayed on Plasminogen activator inhibitor-1 (PAI1), SERPINE1 (gene 5054) (assay: BSK_hDFCGF_PAI1: BioMAP Diversity Plus: hDFCGF Assay for Plasminogen activator inhibitor-1 (PAI1) Biomarker Activity (AID 2283066)). Conditions: primary human foreskin fibroblasts; actives raise or lower the signal.
Procedure: BSK_hDFCGF is a cell-based, multiplexed-readout assay that uses foreskin fibroblast, a human skin primary cell, with measurements taken at 24 hours after chemical dosing in a 96-well plate.BSK_hDFCGF_PAI1 is an assay component measured in the BSK_hDFCGF assay. It measures PAI-1 antibody related to regulation of gene expression using ELISA technology.Data from the assay component BSK_hDFCGF_PAI1 was analyzed into 1 assay endpoint. This assay endpoint, BSK_hDFCGF_PAI1, was analyzed with bidirectional fitting relative to DMSO as the negative control and baseline of activity. Using a type of binding reporter, gain or loss-of-signal activity can be used to understand changes in the signaling as they relate to the gene SERPINE1. Furthermore, this assay endpoint can be referred to as a primary readout, because this assay has produced multiple assay endpoints where this one serves a signaling function. To generalize the intended target to other relatable targets, this assay endpoint is annotated to the cytokine intended target family, where the subfamily is plasmogen activator inhibitor.
The levels of cell surface (or secreted, indicated by the prefix "s") biomarker endpoints were measured by ELISA. Overt cytotoxicity to cells in confluent adherent cultures (all systems other than the BT system) was assessed by measuring total protein levels using sulforhodamine B (SRB) staining in parallel cultures at the time of biomarker measurements, indicated as SRB endpoints. For proliferation assays for adherent cell types, individual cell types are cultured at sub-confluence and relative cell numbers quantified by SRB staining at time points optimized for each system (48 h: 3C and CASM3C systems; 72 h: BT and HDF3CGF systems; 96 h: SAg system). SRB was performed by staining cells with 0.1% SRB after fixation with 10% TCA and reading wells at 560 nm.Viability and proliferation of PBMC (T cells) was quantified by Alamar Blue reduction for the SAg and BT systems. For PBMC viability (referred to as PBMC Cytotoxicity within the assay endpoint names), cells were plated (75,000/well in a 96-well plate) and then chemical samples added for 1 h before addition of activators, SEB and TSST-1 (20 ng/mL final concentration each). Cells were incubated for 90 h. Then, Alamar Blue (20 uL/well) (Invitrogen, Cat DAL1100) was added for 6 h, and the plates were read with a fluorescence microplate reader at 546/580 nm (excitation/emission). For PBMC proliferation, cells were plated and activated as above but incubated for only 16 h prior to addition of Alamar Blue. Plates were read after 6 h.
With CCOP(=S)(OCC)SCn1nnc2ccccc2c1=O the outcome was “inactive”.
With Nc1ccc([N+](=O)[O-])cc1Cl the outcome was “inactive”.
O=[N+]([O-])c1ccc(Cl)c(Cl)c1 was tested, and the outcome was “inactive”.
In the case of Nc1ccc(Cl)cc1, the outcome was “inactive”.
With O=c1ssc(Cl)c1Cl the AC50 was 4.05 µM (active).
O=C(O)C1C(C(=O)O)C2(Cl)C(Cl)=C(Cl)C1(Cl)C2(Cl)Cl (stereo not given) was tested, and the outcome was “inactive”.
In the case of ClC1=C(Cl)C2(Cl)C3C(Cl)C(Cl)CC3C1(Cl)C2(Cl)Cl (stereo not given), the AC50 was 10.3 µM (active).
With O=C(O)C=CC(F)(C(F)(F)F)C(F)(F)F the outcome was “inactive”.
N#Cc1c(-c2ccc(Cl)cc2)[nH]c(C(F)(F)F)c1Br was tested, and the AC50 was 0.39 µM (active).
Cc1c([N+](=O)[O-])cc2c(c1[N+](=O)[O-])C(C)(C)CC2(C)C was tested, and the outcome was “inactive”.
COCCOCCO was tested, and the outcome was “inactive”.
For CC(Cl)CN(C)C (stereo not given), the outcome was “inactive”.
In the case of O=P(Oc1ccccc1)(Oc1ccccc1)Oc1ccccc1, the AC50 was 20 µM (active).
With CCCCCCCc1ccc(O)cc1 the AC50 was 30.3 µM (active).
In the case of OCC1CO1 (stereo not given), the outcome was “inactive”.
In the case of CCOP(=S)(OCC)SCSc1ccc(Cl)cc1, the outcome was “inactive”.
For Cc1ccc(O)cc1C, the outcome was “inactive”.
CC(Cl)(Cl)C(=O)O was tested, and the outcome was “inactive”.
In the case of CCOP(=S)(S)OCC, the outcome was “inactive”.
With CCOP(=S)(NC(C)C)Oc1ccccc1C(=O)OC(C)C (stereo not given) the AC50 was 0.257 µM (active).
CN(C)C(=O)Cl was tested, and the outcome was “inactive”.
For CCCCN(CCCC)SN(C)C(=O)Oc1cccc2c1OC(C)(C)C2, the AC50 was 8.57 µM (active).
In the case of OCC(F)(F)OC(F)(F)C(F)(F)OC(F)(F)C(F)(F)OC(F)(F)CO, the outcome was “inactive”.
For Nc1cc2c3c(c1)C(c1ccccc1)=N[C@@H](NC(=O)c1cccnc1)C(=O)N3CC2, the AC50 was 0.523 µM (active).
O=C(O)C(F)(OC(F)(F)C(F)(F)C(F)(F)F)C(F)(F)F (stereo not given) was tested, and the outcome was “inactive”.
C=CC(=O)OCC(F)(F)C(F)F was tested, and the outcome was “inactive”.
In the case of c1cc2c3c(cccc3c1)CC2, the outcome was “inactive”.
In the case of CC(Cc1ccc(OCC(=O)O)cc1)NCC(O)c1csc(C(F)(F)F)n1 (stereo not given), the outcome was “inactive”.
With OCC(F)(F)OC(F)(F)C(F)(F)OC(F)(F)C(F)(F)OC(F)(F)F the outcome was “inactive”.
For CCOc1ccc(C(C)(C)COCc2cccc(Oc3ccccc3)c2)cc1, the outcome was “inactive”.
In the case of FC(F)(F)C(F)(C(F)(F)F)C(F)(F)C(F)(F)CC1CO1 (stereo not given), the outcome was “inactive”.
With O=S1(=O)OCC2C(CO1)C1(Cl)C(Cl)=C(Cl)C2(Cl)C1(Cl)Cl (stereo not given) the outcome was “inactive”.
For O=[N+]([O-])c1ccccc1, the outcome was “inactive”.
For ClC(Cl)=C(c1ccc(Cl)cc1)c1ccccc1Cl, the AC50 was 4.24 µM (active).
With Nc1ccc2ccccc2c1 the outcome was “inactive”.
With CCC1(c2ccccc2)C(=O)N=C(O)NC1=O (stereo not given) the outcome was “inactive”.
For ClC(Cl)c1ccccc1, the outcome was “inactive”.
With N#Cc1cc([N+](=O)[O-])ccc1N the outcome was “inactive”.
COP(=O)(CCC(=O)NCO)OC was tested, and the outcome was “inactive”.
In the case of [N-]=[N+]=[N-], the outcome was “inactive”.
